Results published in PubChem BioAssay (Tox21).
A number with no mark means an inactive call. Records with an inconclusive call do not appear. Activity calls are given as the source filed them. The call rests on the fitted dose curve; in most records, active means well fitted curve in the direction sought with a large enough effect in the repeat runs; inconclusive means weak or mixed curves; inactive means no such curve, though single readings can be large; an effect the other way counts as inactive or inconclusive.

assay: Caspase-3/7 induction in CHO-K1 cells by small molecules, qHTS cell viability counter screen (AID 1346979); conditions: CellTiter-Fluor fluorescence, 17 h; series mostly up to 92.4 µM; activity change, negative = cytotoxicity: at the top concentration; further: nearly all actives have a fitted effect of over 35% in size; further: potency means the concentration at half of the fitted maximal effect
In short: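 Seeding: 1,500 CHO-K1 cells/well. Rest: 5hr, 37C. Treatment: compounds in DMSO, 16hr. Read: CellTiter-Fluor, 1hr, fluorescence.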
On the % scale 0 is the no-effect control and ±100 the full control effect.

First: C(=C\c1ccccc1)/c1ccccc1
Second: CC(O)c1ccccc1 (stereo not given)
The “activity change, negative = cytotoxicity” value of the first is higher: 5.37% for the first, 0.56% for the second.

Going from `CC(CCC(=O)O)C(=O)O` (stereo not given) to `O=C(O)C[C@H](NC(=O)OCc1ccccc1)C(=O)O`, the “activity change, negative = cytotoxicity” value rises from -1.39% to 12.6%.

First: CCOC(C)=O
Second: CCOC(=O)/C=C/C(=O)OCC
The “activity change, negative = cytotoxicity” value of the first is lower: 0.438% for the first, 5.64% for the second.

First: CCCCC(CC)CN (stereo not given)
Second: CCCCCCCCN
The “activity change, negative = cytotoxicity” value of the first is higher: 7.43% for the first, -2.26% for the second.

Compared with `CCC(C)(C)OC`, `CCCCCC#CC(=O)OC` is higher in “activity change, negative = cytotoxicity” value: -0.052% for the first, 4.1% for the second.

Compared with `C1COC1`, `O=C1CCCCCCCCCCOCCCCO1` is lower in “activity change, negative = cytotoxicity” value: 2.86% for the first, -3.54% for the second.

First: CC(C)C(O)(c1ccc(OC(F)(F)F)cc1)c1cncnc1 (stereo not given)
Second: NC(=O)c1ccncc1
The “activity change, negative = cytotoxicity” value of the first is lower: -3.55% for the first, 4.49% for the second.

First: OCCOCC#CCOCCO
Second: C=C(C)C(=O)OCCCCCCCCCCCCC
The “activity change, negative = cytotoxicity” value of the first is lower: 0.264% for the first, 0.763% for the second.

With `Cc1cc(C)cc(N)c1` the “activity change, negative = cytotoxicity” value was -1.93%.

Going from `O=C(CCCN1CC=C(n2c(=O)[nH]c3ccccc32)CC1)c1ccc(F)cc1` to `COc1ccccc1N1CCN(CCCCNC(=O)c2ccc(-c3ccc(C(C)=O)cc3)cc2)CC1`, the “activity change, negative = cytotoxicity” value falls from -4.38% [at 42.5 µM] to -5.09% [at 42.5 µM].

Compared with `O=C(Nc1cccc2c(=O)cc(-c3nn[nH]n3)oc12)c1ccc(OCCCCc2ccccc2)cc1`, `O=C(O)c1ccc(OCCCOc2ccc(C(=O)O)cc2)cc1` is higher in “activity change, negative = cytotoxicity” value: 0.272% [at 42.5 µM] for the first, 4.8% [at 42.5 µM] for the second.

Compared with `CC1(C)O[C@@H]2C[C@H]3[C@@H]4C[C@H](F)C5=CC(=O)C=C[C@]5(C)[C@H]4[C@@H](O)C[C@]3(C)[C@]2(C(=O)CO)O1`, `CCOC(=O)OC(C)OC(=O)[C@@H]1N2C(=O)[C@@H](NC(=O)[C@H](N)c3ccccc3)[C@H]2SC1(C)C` (stereo not given in full) is lower in “activity change, negative = cytotoxicity” value: 6.94% [at 42.5 µM] for the first, -2.26% [at 42.5 µM] for the second.

First: CC1CC(OC(=O)C(O)c2ccccc2)CC(C)(C)N1C (stereo not given)
Second: CC(C)=CCC1C(=O)N(c2ccccc2)N(c2ccccc2)C1=O
The “activity change, negative = cytotoxicity” value of the first is higher: -0.263% [at 42.5 µM] for the first, -0.477% [at 42.5 µM] for the second.

In the case of `O=C1c2ccccc2C(=O)c2c(O)c(O)cc(O)c21`, the Potency is reported as 48.6 µM (active).
With `CC(=O)Oc1ccc([N+](=O)[O-])cc1CCl` the Potency was 30.6 µM (active).
With `c1csc(SSc2cccs2)c1` the Potency was 34.4 µM (active).
With `C[C@@H]1CN(CCCn2c3ccccc3c3ccccc32)C[C@H](C)N1` the Potency was 29.8 µM (active).
With `CC(=O)N/N=C/c1ccc([N+](=O)[O-])o1` the Potency was 29.8 µM (active).

assay: Caspase-3/7 induction in CHO-K1 cells by small molecules, qHTS assay (AID 1346980); conditions: CHO-K1 caspase-3/7 induction, Caspase-Glo luminescence, 17 h; series mostly up to 92.4 µM; caspase-3/7 activation: at the top concentration; further: nearly all actives have a fitted effect of over 15% in size
In short: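 Wild-type cells were seeded at 1,500 per well and settled 5 hr at 37 C, 5% CO2, then exposed to DMSO-dissolved compounds for 17 hr. Caspase-Glo 3/7 reagent was added, and luminescence was read after 30min at room temperature.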

Compared with `C(=C\c1ccccc1)/c1ccccc1`, `O=C1c2ccccc2C(=O)C1c1nc2ccccc2c(Br)c1O` is lower in “caspase-3/7 activation” value: -0.163% for the first, -1.82% for the second.

Compared with `CC(CCC(=O)O)C(=O)O` (stereo not given), `O=C(O)C[C@H](NC(=O)OCc1ccccc1)C(=O)O` is higher in “caspase-3/7 activation” value: 0.336% for the first, 1.4% for the second.

Going from `CCOC(C)=O` to `CCOC(=O)/C=C/C(=O)OCC`, the “caspase-3/7 activation” value rises from 0.0118% to 1.27%.

Compared with `CCCCC(CC)CN` (stereo not given), `CCCCCCCCN` is higher in “caspase-3/7 activation” value: -0.524% for the first, -0.0107% for the second.

Going from `CC(O)c1ccccc1` (stereo not given) to `O=c1[nH]ncc2ccccc12`, the “caspase-3/7 activation” value rises from -0.779% to -0.0519%.

Going from `COC(=O)CS` to `CCCCCC#CC(=O)OC`, the “caspase-3/7 activation” value falls from 0.0028% to -0.316%.

Going from `CCCCCCCCCCC(=O)O` to `C=C(C)C(=O)OCCCCCCCCCCCCC`, the “caspase-3/7 activation” value rises from -1.71% to 0.154%.

First: CCC(C)(C)OC
Second: C=C/C(C)=C/C/C=C(\C)CCC=C(C)C
The “caspase-3/7 activation” value of the first is lower: -0.431% for the first, 3.16% for the second.

Going from `C1COC1` to `O=C1c2ccccc2C(=O)c2c(O)c(O)cc(O)c21`, the “caspase-3/7 activation” value falls from -0.704% to -2.97%.

First: CC(=O)Oc1ccc([N+](=O)[O-])cc1CCl
Second: C=Cc1ccc(S(=O)(=O)O)cc1
The “caspase-3/7 activation” value of the first is lower: -1.88% for the first, 8.85% for the second.

First: CC(C)C(O)(c1ccc(OC(F)(F)F)cc1)c1cncnc1 (stereo not given)
Second: NC(=O)c1ccncc1
The “caspase-3/7 activation” value of the first is lower: -1.31% for the first, 0.298% for the second.

Going from `Cc1cc(C)c(N)cc1C` to `Cc1cc(C)cc(N)c1`, the “caspase-3/7 activation” value rises from 0.008% to 0.449%.

In the case of `OCCOCC#CCOCCO`, the “caspase-3/7 activation” value is reported as 1.1%.

Going from `O=C(CCCN1CC=C(n2c(=O)[nH]c3ccccc32)CC1)c1ccc(F)cc1` to `COc1ccccc1N1CCN(CCCCNC(=O)c2ccc(-c3ccc(C(C)=O)cc3)cc2)CC1`, the “caspase-3/7 activation” value falls from 0.166% [at 42.5 µM] to -0.806% [at 42.5 µM].

First: O=C(Nc1cccc2c(=O)cc(-c3nn[nH]n3)oc12)c1ccc(OCCCCc2ccccc2)cc1
Second: O=C(O)c1ccc(OCCCOc2ccc(C(=O)O)cc2)cc1
The “caspase-3/7 activation” value of the first is lower: -1.21% [at 42.5 µM] for the first, 0.116% [at 42.5 µM] for the second.

Compared with `O=C(Cn1ccnc1[N+](=O)[O-])NCCO`, `CC(=O)N/N=C/c1ccc([N+](=O)[O-])o1` is higher in “caspase-3/7 activation” value: -0.59% [at 42.5 µM] for the first, 0.709% [at 42.5 µM] for the second.

Going from `Cc1ccccc1S` to `CC1CC(OC(=O)C(O)c2ccccc2)CC(C)(C)N1C` (stereo not given), the “caspase-3/7 activation” value falls from 0.71% [at 42.5 µM] to -0.0076% [at 42.5 µM].

Compared with `CC1(C)O[C@@H]2C[C@H]3[C@@H]4C[C@H](F)C5=CC(=O)C=C[C@]5(C)[C@H]4[C@@H](O)C[C@]3(C)[C@]2(C(=O)CO)O1`, `CCOC(=O)OC(C)OC(=O)[C@@H]1N2C(=O)[C@@H](NC(=O)[C@H](N)c3ccccc3)[C@H]2SC1(C)C` (stereo not given in full) is higher in “caspase-3/7 activation” value: 0.0387% [at 42.5 µM] for the first, 0.287% [at 42.5 µM] for the second.

First: CCC1NC(=O)c2cc(S(N)(=O)=O)c(Cl)cc2N1 (stereo not given)
Second: CC(C)=CCC1C(=O)N(c2ccccc2)N(c2ccccc2)C1=O
The “caspase-3/7 activation” value of the first is higher: -1.01% [at 42.5 µM] for the first, -1.35% [at 42.5 µM] for the second.

assay: Caspase-3/7 induction in HepG2 cells by small molecules, qHTS cell viability counter screen (AID 1346981); conditions: CellTiter-Fluor fluorescence, 17 h; series mostly up to 92.4 µM; activity change, negative = cytotoxicity: at the top concentration; further: nearly all actives have a fitted effect of over 30% in size; further: potency means the concentration at half of the fitted maximal effect
In short: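 The parent HepG2 line is plated at 2,000 cells per well and rested 5 hr before compound pinning from DMSO stocks. Following a 16-hr treatment at 37 C, a fluorogenic live-cell substrate (CellTiter-Fluor) reports viability after 1 hr.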

First: C(=C\c1ccccc1)/c1ccccc1
Second: CC(O)c1ccccc1 (stereo not given)
The “activity change, negative = cytotoxicity” value of the first is higher: 1.51% for the first, 1.09% for the second.

First: CC(CCC(=O)O)C(=O)O (stereo not given)
Second: O=C(O)C[C@H](NC(=O)OCc1ccccc1)C(=O)O
The “activity change, negative = cytotoxicity” value of the first is higher: 0% for the first, -7.48% for the second.

First: CCCCC(CC)CN (stereo not given)
Second: CCCCCCCCN
The “activity change, negative = cytotoxicity” value of the first is higher: 3.54% for the first, 0.293% for the second.

Compared with `COC(=O)CS`, `CCCCCC#CC(=O)OC` is lower in “activity change, negative = cytotoxicity” value: 8.38% for the first, 1.4% for the second.

First: CCCCCCCCCCC(=O)O
Second: C=C(C)C(=O)OCCCCCCCCCCCCC
The “activity change, negative = cytotoxicity” value of the first is higher: -0.36% for the first, -1.91% for the second.

First: CCC(C)(C)OC
Second: CCOC(=O)/C=C/C(=O)OCC
The “activity change, negative = cytotoxicity” value of the first is lower: -2.7% for the first, 4.59% for the second.

First: C1COC1
Second: O=C1CCCCCCCCCCOCCCCO1
The “activity change, negative = cytotoxicity” value of the first is higher: 5.39% for the first, 1.43% for the second.

First: C=C/C(C)=C/C/C=C(\C)CCC=C(C)C
Second: CC(C)C(O)(c1ccc(OC(F)(F)F)cc1)c1cncnc1 (stereo not given)
The “activity change, negative = cytotoxicity” value of the first is lower: -0.595% for the first, 4.14% for the second.

First: O=c1[nH]ncc2ccccc12
Second: c1csc(SSc2cccs2)c1
The “activity change, negative = cytotoxicity” value of the first is higher: 5.92% for the first, -1.24% for the second.

Going from `C=Cc1ccc(S(=O)(=O)O)cc1` to `NC(=O)c1ccncc1`, the “activity change, negative = cytotoxicity” value rises from -1.23% to 4.77%.

First: Cc1cc(C)c(N)cc1C
Second: Cc1cc(C)cc(N)c1
The “activity change, negative = cytotoxicity” value of the first is higher: 2.23% for the first, 0.564% for the second.

In the case of `OCCOCC#CCOCCO`, the “activity change, negative = cytotoxicity” value is reported as 0.477%.

Compared with `O=C(CCCN1CC=C(n2c(=O)[nH]c3ccccc32)CC1)c1ccc(F)cc1`, `COc1ccccc1N1CCN(CCCCNC(=O)c2ccc(-c3ccc(C(C)=O)cc3)cc2)CC1` is higher in “activity change, negative = cytotoxicity” value: -8.58% [at 42.5 µM] for the first, -1.91% [at 42.5 µM] for the second.

Going from `O=C(Nc1cccc2c(=O)cc(-c3nn[nH]n3)oc12)c1ccc(OCCCCc2ccccc2)cc1` to `O=C(O)c1ccc(OCCCOc2ccc(C(=O)O)cc2)cc1`, the “activity change, negative = cytotoxicity” value rises from 3.23% [at 42.5 µM] to 6.3% [at 42.5 µM].

Compared with `O=C(Cn1ccnc1[N+](=O)[O-])NCCO`, `CC(=O)N/N=C/c1ccc([N+](=O)[O-])o1` is lower in “activity change, negative = cytotoxicity” value: 0.693% [at 42.5 µM] for the first, -0.986% [at 42.5 µM] for the second.

First: Cc1ccccc1S
Second: CC1CC(OC(=O)C(O)c2ccccc2)CC(C)(C)N1C (stereo not given)
The “activity change, negative = cytotoxicity” value of the first is higher: 0.325% [at 42.5 µM] for the first, -0.526% [at 42.5 µM] for the second.

Compared with `CC1(C)O[C@@H]2C[C@H]3[C@@H]4C[C@H](F)C5=CC(=O)C=C[C@]5(C)[C@H]4[C@@H](O)C[C@]3(C)[C@]2(C(=O)CO)O1`, `CCOC(=O)OC(C)OC(=O)[C@@H]1N2C(=O)[C@@H](NC(=O)[C@H](N)c3ccccc3)[C@H]2SC1(C)C` (stereo not given in full) is higher in “activity change, negative = cytotoxicity” value: 0.455% [at 42.5 µM] for the first, 0.475% [at 42.5 µM] for the second.

Going from `CCC1NC(=O)c2cc(S(N)(=O)=O)c(Cl)cc2N1` (stereo not given) to `CC(C)=CCC1C(=O)N(c2ccccc2)N(c2ccccc2)C1=O`, the “activity change, negative = cytotoxicity” value falls from 3.7% [at 42.5 µM] to -2.4% [at 42.5 µM].

For `O=C1c2ccccc2C(=O)c2c(O)c(O)cc(O)c21`, the Potency was 54.5 µM (active).
In the case of `CC(=O)Oc1ccc([N+](=O)[O-])cc1CCl`, the Potency is reported as 27.3 µM (active).
With `C[C@@H]1CN(CCCn2c3ccccc3c3ccccc32)C[C@H](C)N1` the Potency was 29.8 µM (active).
